Screening data: PubChem BioAssay, National Center for Advancing Translational Sciences (NCATS)
Only some compounds are listed: those with a hit (about 21% of all), similar ones and a draw of the others.
AMA1 RON2 block: AMA1-RON2 (P. falciparum) interaction inhibition | hit rate 0.2% among 360,000 | Potency, µM (titrated, usually from 58.2 µM), without a hit: at the highest dose activity change, negative = inhibition, actives largely listed as inhibitors | AlphaScreen AMA1-biotinylated RON2 peptide binding;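 note: potency is the fitted concentration of half-maximal effect; 0% = vehicle wells and -100% = peptide control; nearly all actives have a fitted effect of over 45% in size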
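AMA1 (3D7) with his tag at 25 nM final met compounds first, then biotinylated RON2 peptide at 25 nM; detection used donor plus acceptor beads, 10 µg/mL apiece, read by AlphaScreen after 30 min at room temperature.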
Shiga inhibitor: blocks Shiga toxin action in Vero cells. hit rate 9.2% among 290,000. Vero cells, Shiga toxin protein synthesis inhibition reporter. inhibition, % at 38.7 µM; in the data active = inhibition mostly above about 28%, no sharp cut-off; inactive = mostly below about 43%; note: 0% is about no effect
Pf growth 96h: inhibits malaria parasite growth, 96 h | P. falciparum luciferase reporter growth, 96 h | hit rate 6.9% among 320,000 | Potency, µM (titrated, usually from 28.7 µM), for inactives: at the highest dose activity change, negative = inhibition, most hits filed as inhibitors; note: potency is the fitted concentration of half-maximal effect; % is set by controls: 0 for no effect and ±100 for the full control effect
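P. falciparum expressing integrated firefly luciferase, in erythrocytes at 2% hematocrit, 0.05% parasitemia, incubated with compounds 96 h at 37 C, 5% CO2. Growth inhibition read as loss of luminescence; two-generation exposure targets delayed-death apicoplast inhibitors.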
Pf growth 48h: P. falciparum growth inhibition at 48 hours (one generation); P. falciparum luciferase growth in erythrocytes, 48 h; Potency, µM (top dose mostly 28.7 µM), without a hit: at the highest dose activity change, negative = inhibition, hits mostly inhibitors; hit rate 5.9% among 310,000; note: potency is the fitted concentration of half-maximal effect; % is set by controls: 0 for no effect and ±100 for the full control effect
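Erythrocytes infected with P. falciparum carrying an integrated firefly luciferase reporter (2% hematocrit, 0.1% parasitemia final) were exposed to compounds in RPMI 1640 with 0.5% Albumax at 37 C, 5% CO2. Growth inhibition was scored as reduced luminescence.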
CHX counter: counter-screen hit for Shiga toxin inhibitors, cycloheximide; cell reporter, cycloheximide protein synthesis inhibition counterscreen; max response, %; hit rate 12% among 300,000; AID 2314; in the data active = max response mostly above about 13%, no sharp cut-off; inactive = mostly below about 14%; note: read at 38.3 µM for the half of the compounds with a filed dose; 0% is about no effect
HCV inh: blocks hepatitis C virus. Huh7.5.1 HCVcc-Cre infection, luciferase reporter, 44 h. Potency, µM (titrated, usually from 41.8 µM), for inactives: at the highest dose activity change, negative = inhibition, actives largely listed as inhibitors. hit rate 3.4% among 340,000. AID 651820; note: potency is the fitted concentration of half-maximal effect; % is set by controls: 0 for no effect and ±100 for the full control effect
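Antiviral activity was scored by luciferase reporter output from cells infected with HCVcc-Cre (~0.5 moi) in presence of compound, 44 h infection period, cells seeded 1,000/well 4 h prior.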
Starred values were filed as active, the others as inactive; ? = inconclusive; . = no result given; [ ] = another dose, or the depositor's remark. Unless noted, calls come from the whole dose curve; as a rule, active = well fitted curve in the direction sought with a large enough effect; inconclusive = small, poorly fitted or top-dose-only effect, or another doubt; inactive = no such curve, though single readings can be large; an effect the other way counts as inactive or inconclusive.

SMILES	AMA1 RON2 block	Shiga inhibitor	Pf growth 96h	Pf growth 48h	CHX counter	HCV inh
O=C(CO)[C@@H](O)C(O)[C@@H](O)CO (some centres undefined)	.	-3	.	.	-3	.
NC(=O)c1cc(C(=O)c2ccc(Cl)cc2Cl)c[nH]1	-10%	-2	-1%	4%	7	0%
CN(C(=O)CSc1nc(O)cc(=O)n1C1CCCC1)c1ccccc1	-18%	-4	1.7µM*	?	-1	0%
CSc1nc(-c2ccccc2)nn1C(=O)c1ccccc1	-13%	45	61%	12%	14*	22%
CCC1=[N+](CC(=O)c2ccc(Br)cc2)CCn2c(C)ccc21	-12%	52*	?	5.9µM*	15*	-3%
COc1ccc(-c2noc(-c3ccccc3C(=O)NCc3ccco3)n2)cc1	-9%	17	1%[5.75 µM]	50%	15*	-19%
CC(S)C(=O)NCC(=O)O (centres undefined)	.	16	-28%	-11%	-9	.
C=CCn1c(O)c(N=NC(=S)Nc2ccccc2C)c2cc(S(=O)(=O)N3CCOCC3)ccc21	57%	11	13µM*	2.9µM*	-3	?
NS(=O)(=O)c1ccc(NC(=S)N2CCN(S(=O)(=O)c3ccc(F)cc3)CC2)cc1	.	-14	-2%	?	-3	0%
C=CCn1cccc(/C=C/C(=O)c2ccc(C(C)(C)C)cc2)c1=S	?	17	?	?	-2	10µM*
CCN(C(=O)c1nn(-c2ccc(OC)cc2)c(=O)c2c1c1ccccc1n2C)c1ccc(OC)cc1	18%	-2	-1%	-11%	-2	20%
OCCc1ccc(O)c(-n2nc3ccccc3n2)c1	-1%	59*	109%	88%	22*	2%
CCC[C@@H]1CCCO[C@@](C(=O)NCc2cc(C)n(C)n2)(C(F)(F)F)C1	4%	-4	.	.	5	34%
CCOC(=O)C1(S(=O)(=O)c2ccc(Cl)cc2)CCN(Cc2ccc(Cl)cc2)CC1	-13%	7	-52%	?	11	?
O=C(O)CCc1nc(-c2ccccc2)no1	2%	-4	-8%	11%	-1	9%
Cc1nc2cc(NS(=O)(=O)c3c(C)c(C)cc(C)c3C)ccc2s1	16%	20	?	?	3	2.8µM*
NS(=O)(=O)c1ccc(Nc2nc(-c3cccnc3)cs2)cc1	-14%	-9	-13%	-9%	1	13µM*
Cc1nnc(NC(=O)CSCc2cc(=O)c3ccccc3[nH]2)s1	.	.	-1%	-23%	.	.
C/C(=N\NC(=O)Cc1c(Cl)cccc1Cl)c1cccnc1	10%	4	?	-2%	-1	.
O=C(Nc1ccc(Cl)cc1[N+](=O)[O-])c1ccc2c(c1)OCCO2	-3%	67*	?	136%	40*	18%
CN(Cc1ccccc1)c1nc2c(c(=O)[nH]c(=O)n2C)n1CCOc1ccccc1	-6%	-10	?	9.3µM*	-3	?
CCN(CC)CCCC(C)Nc1cc(/C=C/c2ccccc2Cl)nc2cc(Cl)ccc12 (centres undefined)	.	.	0.6µM*	0.48µM*	.	.
CCCn1c(CC)nc([N+](=O)[O-])c1S(=O)(=O)c1ccccc1	-5%	-17	?	10µM*	-4	13µM*
CC1(C)Cc2cccc(Oc3cc(NN4CCCCC4)c([N+](=O)[O-])cc3[N+](=O)[O-])c2O1	-30%	-8	1.5µM*	?	-2	-7%
Cc1ccnc(NC(=O)CNC(=O)c2ccc3ccccc3c2)c1	14%	.	48%	47%	.	?
SMILES	AMA1 RON2 block	Shiga inhibitor	Pf growth 96h	Pf growth 48h	CHX counter	HCV inh
O=C(Nc1ccc(-c2n[nH]c(=S)o2)cc1)c1ccccc1	41%	46	11%	38%	5	11%
CCC(C)NC(=O)Cn1cnc2sc(C)c(S(=O)(=O)N3CCCCC3)c2c1=O (centres undefined)	2%	-8	1%	1%	-2	20%
O=C(NCCC(=O)N1CCN(C(=O)c2ccco2)CC1)c1ccc(Br)cc1	-15%	.	-27%	-1%	.	-9%
CC(C)(C)OC(=O)N1CCN(C(=O)c2[nH]cnc2C(=O)Nc2ccc(Cl)cc2)CC1	2%	.	.	.	.	0%
COc1cccc(-c2ccc(NC(=O)C3CCCN(Cc4cccc(C)n4)C3)cc2)c1 (centres undefined)	16%	.	.	.	.	.
O=C(Cc1ccc(Br)cc1)N1CCN(C(=O)c2ccco2)CC1	-17%	-6	9%	-1%	-4	10%
COc1cc(C(=O)OCC(=O)NC2CCCCC2)cc2c1OCCO2	3%	.	18%	20%	.	-5%
Cc1ncc(CO)c(/C=N/NC(=O)c2ccoc2C)c1O	79%	.	-6%	?	.	?
O=C(NC(=S)Nc1ccc(N2CCOCC2)cc1)c1cccc(Cl)c1	-14%	29	215%	57%	5	25µM*
Cc1ccc(C(=O)N/C(=C\c2cccs2)C(=O)NCCc2c[nH]c3ccccc23)cc1C	?	-1	?	?	-2	?
CC(C)Cn1c(SCC(=O)N2CCN(S(=O)(=O)c3ccccc3)CC2)nc2ccccc21	1%	-9	.	3.3µM*	-6	?
CCCc1cc(=O)[nH]c(SCC(=O)c2cc(C)n(CC(F)(F)F)c2C)n1	9%	-14	-4%	19%	-2	11%
O=C(NCc1cccnc1)c1ccc(-c2cccc(Cl)c2Cl)o1	-12%	16	18%	-20%	12	?
CC(C)(C)C(=O)NC(=O)Nc1ccccc1C(F)(F)F	-11%	20	21%	34%	11*	19%
CC1=NN(c2ccc(C)cc2)C(=O)/C1=C\C=C\c1ccccc1	?	3	?	13µM*	-1	8%
CCOc1cc(O)c(-c2[nH]ncc2-c2nc(C)cs2)cc1CC	112%	14	?	15µM*	-2	?
COc1ccc(CCNc2oc(COc3ccccc3F)nc2C#N)cc1OC	-2%	16	157%	?	3	?
CCCc1ccc(OCCNC(=O)CC)cc1	-4%	22	.	0%	16*	-4%
CSc1ccc(C2Nc3ccccc3-c3cc(C)nn32)cc1 (centres undefined)	10%	11	43%	29%	5	10µM*
COc1ccc(CNc2ncnc3cc(Cl)ccc23)cc1OC	1%	-5	6%	11%	-1	?
CCCn1nnc(NC(=O)c2ccc(-c3cccc(Cl)c3)o2)n1	-13%	140*	?	58%	41*	?
Cc1ccc(CSCCNC(=O)c2ccc(N(C)S(=O)(=O)c3ccccc3)cc2)cc1	-3%	14	77%	6%	5	11µM*
COc1ccc(S(=O)(=O)N2CCCCCC2)cc1NC(=O)c1ccccc1	6%	2	?	2%	2	13%
O=C(c1nn2c(C(F)(F)F)cc(-c3ccccc3)nc2c1Cl)N1CCN2CCCC2C1 (centres undefined)	-4%	-16	?	?	-1	11µM*
